Entries with a potency or affinity are not part of this list.
Key:
Staphylococcus aureus = settings: Concentration 20 uM; ASSAY_TEST Inhibition of Bacterial Growth; detection method Absorption (OD600); MEDIA CAMHB; plate type 384well; NBS; CORNING #3640; time 18 hr
Escherichia coli = settings: Concentration 20 uM; ASSAY_TEST Inhibition of Bacterial Growth; detection method Absorption (OD600); MEDIA CAMHB; plate type 384well; NBS; CORNING #3640; time 18 hr

SMILES: COC(=O)Nc1nc2cc(C(=O)c3ccccc3)ccc2[nH]1 [MEBENDAZOLE]
- Inhibition (Staphylococcus aureus): 7.86%
- Inhibition (Escherichia coli): 3.86%

SMILES: CC[C@@]1(O)C(=O)OCc2c1cc1n(c2=O)Cc2cc3c(CN(C)C)c(O)ccc3nc2-1.Cl [TOPOTECAN HYDROCHLORIDE]
- Inhibition (Staphylococcus aureus): 12.09%
- Inhibition (Escherichia coli): 3.87%

SMILES: CN1CC(=O)N2[C@H](c3ccc4c(c3)OCO4)c3[nH]c4ccccc4c3C[C@@H]2C1=O
- Inhibition (Staphylococcus aureus): 6.36%
- Inhibition (Escherichia coli): 0.57%

SMILES: Cc1ccc(-c2cc(C(F)(F)F)nn2-c2ccc(S(N)(=O)=O)cc2)cc1 [CELECOXIB]
- Inhibition (Staphylococcus aureus): 5.39%
- Inhibition (Escherichia coli): 6.38%

SMILES: COCCCC/C(=N\OCCN)c1ccc(C(F)(F)F)cc1.O=C(O)/C=C\C(=O)O [FLUVOXAMINE MALEATE]
- Inhibition (Staphylococcus aureus): 7.49%
- Inhibition (Escherichia coli): 3.58%

SMILES: CC(C[N+](C)(C)C)OC(N)=O.[Cl-] (stereo unspecified) [BETHANECHOL CHLORIDE]
- Inhibition (Staphylococcus aureus): 5.38%
- Inhibition (Escherichia coli): -1.38%

SMILES: C[n+]1ccccc1/C=N/O.[Cl-] [PRALIDOXIME CHLORIDE]
- Inhibition (Staphylococcus aureus): 12.69%
- Inhibition (Escherichia coli): 4.53%

SMILES: O=c1c(O[C@@H]2O[C@H](CO)[C@@H](O)[C@H](O)[C@H]2O)c(-c2ccc(O)c(O)c2)oc2cc(O)cc(O)c12 [ISOQUERCETIN]
- Inhibition (Staphylococcus aureus): 18.79%
- Inhibition (Escherichia coli): -1.78%

SMILES: Br.Br.O=C1CC2(CCCC2)CC(=O)N1CCNCC1COc2ccccc2O1 (stereo unspecified)
- Inhibition (Staphylococcus aureus): 17.36%
- Inhibition (Escherichia coli): 6.1%

SMILES: COC(=O)C1=C(C)NC(C)=C(C(=O)O[C@@H]2CCCN(Cc3ccccc3)C2)[C@@H]1c1cccc([N+](=O)[O-])c1.Cl
- Inhibition (Staphylococcus aureus): 8.73%
- Inhibition (Escherichia coli): -0.62%

SMILES: Cl.Clc1ccccc1CN1CCc2sccc2C1 [TICLOPIDINE HYDROCHLORIDE]
- Inhibition (Staphylococcus aureus): 6.77%
- Inhibition (Escherichia coli): 1.84%

SMILES: C#C[C@]1(O)CC[C@H]2[C@@H]3[C@H](C)CC4=C(CCC(=O)C4)[C@H]3CC[C@@]21C [TIBOLONE]
- Inhibition (Staphylococcus aureus): 12.93%
- Inhibition (Escherichia coli): 2.02%

SMILES: CCCNC(=O)NS(=O)(=O)c1ccc(Cl)cc1 [CHLORPROPAMIDE]
- Inhibition (Staphylococcus aureus): 17.96%
- Inhibition (Escherichia coli): 2.94%

SMILES: CC(O)CO.N[C@@H](C(=O)N[C@@H]1C(=O)N2C(C(=O)O)=C(CSc3c[nH]nn3)CS[C@H]12)c1ccc(O)cc1
- Inhibition (Staphylococcus aureus): 31.82%
- Inhibition (Escherichia coli): 5.65%

SMILES: CNNCc1ccc(C(=O)NC(C)C)cc1.Cl [PROCARBAZINE HYDROCHLORIDE]
- Inhibition (Staphylococcus aureus): 12.92%
- Inhibition (Escherichia coli): -2.72%

SMILES: CC(C)(C)NCC(O)c1ccc(O)c(CO)c1.CC(C)(C)NCC(O)c1ccc(O)c(CO)c1.O=S(=O)(O)O (stereo unspecified) [ALBUTEROL SULFATE]
- Inhibition (Staphylococcus aureus): 8.55%
- Inhibition (Escherichia coli): 5.03%

SMILES: COC1=CC(=O)C[C@@H](C)[C@]12Oc1c(Cl)c(OC)cc(OC)c1C2=O [GRISEOFULVIN]
- Inhibition (Staphylococcus aureus): 7.83%
- Inhibition (Escherichia coli): 2.08%

SMILES: CN1CCN(CC/C=C2/c3ccccc3Sc3ccc(S(=O)(=O)N(C)C)cc32)CC1 [THIOTHIXENE]
- Inhibition (Staphylococcus aureus): 8.53%
- Inhibition (Escherichia coli): 3.6%

SMILES: CCN(CC)CCNC(=O)c1ccc(N)cc1.Cl [PROCAINAMIDE HYDROCHLORIDE]
- Inhibition (Staphylococcus aureus): -10.39%
- Inhibition (Escherichia coli): -0.2%

SMILES: CN(CCOc1ccc(CC2SC(=O)NC2=O)cc1)c1ccccn1.O=C(O)/C=C\C(=O)O (stereo unspecified) [ROSIGLITAZONE MALEATE]
- Inhibition (Staphylococcus aureus): 5.02%
- Inhibition (Escherichia coli): 0.27%

SMILES: NC(N)=Nc1nc(CSCC/C(N)=N/S(N)(=O)=O)cs1 [FAMOTIDINE]
- Inhibition (Staphylococcus aureus): 6.96%
- Inhibition (Escherichia coli): 3.55%

SMILES: CC1(C)O[C@@H]2C[C@H]3[C@@H]4C[C@H](F)C5=CC(=O)C=C[C@]5(C)[C@H]4[C@@H](O)C[C@]3(C)[C@]2(C(=O)CO)O1 [FLUNISOLIDE]
- Inhibition (Staphylococcus aureus): 6.94%
- Inhibition (Escherichia coli): 3.33%

SMILES: COc1ccc(/C=C/C(=O)Nc2ccccc2C(=O)O)cc1OC
- Inhibition (Staphylococcus aureus): 8.38%
- Inhibition (Escherichia coli): -3.33%

SMILES: C#C[C@]1(O)CC[C@H]2[C@@H]3CCC4=Cc5oncc5C[C@]4(C)[C@H]3CC[C@@]21C [DANAZOL]
- Inhibition (Staphylococcus aureus): 2.21%
- Inhibition (Escherichia coli): -2.5%

SMILES: CC(C)[C@H]1CC[C@H](C(=O)N[C@H](Cc2ccccc2)C(=O)O)CC1 [NATEGLINIDE]
- Inhibition (Staphylococcus aureus): 10.43%
- Inhibition (Escherichia coli): 6.41%

SMILES: CCCCC1=NC2(CCCC2)C(=O)N1Cc1ccc(-c2ccccc2-c2nnn[nH]2)cc1 [IRBESARTAN]
- Inhibition (Staphylococcus aureus): 6.34%
- Inhibition (Escherichia coli): -3.35%

SMILES: CC(N)(Cc1ccc(O)c(O)c1)C(=O)O (stereo not drawn) [METHYLDOPA (RACEMIC)]
- Inhibition (Staphylococcus aureus): -29.5%
- Inhibition (Escherichia coli): 7.2%

SMILES: O=c1[nH]c(=O)n(C2CCCO2)cc1F (stereo unspecified) [TEGAFUR]
- Inhibition (Staphylococcus aureus): 17.75%
- Inhibition (Escherichia coli): 8.41%

— ChEMBL document CHEMBL4513141, “CO-ADD screening of NIH (USA) - Clinical Collection” (2021)
